Assay [1] in a line: Quantitative High-Throughput drug screen in 47 multiple myeloma cell lines against the NCATS MIPE library collection: RPMI8226_ATCC cell viability assay (AID 1919871). Note: nearly all actives have a fitted effect of over 30% in size. An outline of the steps:
(§1)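 500 cells/well; MIPE 4.0 drugs pin-transferred; 48 h, 37C, 5% CO2. CellTiter-Glo, 5 min RT, luminescence. Controls: DMSO 100%, media 0%.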

Assay [2] is described as follows: qHTS drug screen for cell cycle checkpoint inhibitors in PARPi-resistant BRCA-mutant ovarian cancer cell lines. (AID 1963452; calls by dose curve). To be noted: PEO1/OlaR viability, CellTiter-Glo luminescence, 96 h; for Z-AUC: stronger effect = lower value. Put shortly: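 PEO1, PEO4 and PEO1/OlaR ovarian cancer cells, 600 per well, exposed 96 h at 37C to a dilution series. Viability read by CellTiter-Glo luminescence, normalized to DMSO and empty wells; activity summarized as Z-AUC.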

Assay [3] can be described thus: qHTS for identification of novel therapeutic agents for treatment of microphthalmiaassociated transcription factor (MiT) renal cell carcinoma (RCC) (AID 1963991; calls by dose curve). The following applies: CellTiter-Glo, 48 h; for Potency: active = Z-AUC below -0.8 in all three lines; for z-score: stronger effect = lower value. An outline of the steps:
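Curves over 11 concentrations were fitted to CellTiter-Glo luminescence, scaled between empty wells (0%) and DMSO (100%) viability. Cells were UOK109, UOK124 and UOK145 TFE3-fusion RCC lines at 500/well, exposed 48 hours at 37 C.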
(qHTS replaces the single test concentration by a dilution series.)

Assay [4] is described as follows: Quantitative High-Throughput drug screen in 47 multiple myeloma cell lines against the NCATS MIPE library collection: PCM6_Riken cell viability assay (AID 1919870). Note: nearly all actives have a fitted effect of over 30% in size. An outline of the steps: as §1
Assay [5] is described as follows: Quantitative High-Throughput drug screen in 47 multiple myeloma cell lines against the NCATS MIPE library collection: OPM2_DSMZ cell viability assay (AID 1919872). Note: nearly all actives have a fitted effect of over 30% in size. Put shortly:
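CellTiter-Glo ATP luminescence gave viability after 48 h compound treatment at 37C of 500 multiple myeloma cells per well. Normalisation used DMSO-only wells as 100% and media-only wells as 0% viability; primary qHTS of approved and investigational drugs.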

The nature of assay [6]: Quantitative High-Throughput drug screen in 47 multiple myeloma cell lines against the NCATS MIPE library collection: KMS11_JCRBsus cell viability assay (AID 1919873). Note: nearly all actives have a fitted effect of over 50% in size. An outline of the steps:
as §1

A short description of assay [7]: Quantitative High-Throughput drug screen in 47 multiple myeloma cell lines against the NCATS MIPE library collection: KMS28BM_JCRB cell viability assay (AID 1919874). Note: nearly all actives have a fitted effect of over 35% in size. Put shortly: as §1
Where [8] appears, read: measured here: PEO1 parental Z-AUC.
The mark [9] stands for this setting: TFE3-RCC UOK109 viability, measured here: UOK109 Z-AUC.
[10] abbreviates: TFE3-RCC viability, measured here: UOK124 Z-AUC.
Where [11] appears, read: TFE3-RCC viability, measured here: UOK145 Z-AUC.

Inconclusive results are not listed. The source made the active and inactive calls. Unless noted, calls come from the whole dose curve; as a rule, active = well fitted cell-killing curve with a large enough effect; inconclusive = small, poorly fitted or top-dose-only effect, or effect the other way; inactive = no such curve, though single readings can be large or run the other way.
Potency is the fitted concentration of half-maximal effect.

On to `CS(=O)(=O)N1CCN(Cc2cc3nc(-c4cccc5[nH]ncc45)nc(N4CCOCC4)c3s2)CC1`, for which the Potency is 0.264 µM (active) in assay [1] and 0.105 µM (active) in assay [3] (TFE3-RCC UOK109 viability). The Z-AUC is 0.0585 (inactive) in assay [2], 0.321 in assay [2] (setting [8]) and 0.781 in assay [2] (measured here: PEO4 Z-AUC). Also, the z-score is -1.55 in assay [3] (setting [9]), -1.58 in assay [3] (setting [10]) and -1.5 in assay [3] (setting [11]).
Take `Cn1c(CNc2ccc(C(=N)N)cc2)nc2cc(C(=O)N(CCC(=O)O)c3ccccn3)ccc21`: the Potency result in assay [4], in assay [1], in assay [5], in assay [6] and in assay [7] was “inactive” each time. For the same compound, the figures for the Z-AUC in assay [2], in assay [2] (setting [8]) and in assay [2] (measured here: PEO4 Z-AUC) were 3.54 (inactive), 3.55 and 3.92, respectively. The z-score was 1.13 in assay [3] (setting [9]), 1.05 in assay [3] (setting [10]) and 1.25 in assay [3] (setting [11]).
`CCc1cc2c(cc1N1CCC(N3CCOCC3)CC1)C(C)(C)c1[nH]c3cc(C#N)ccc3c1C2=O`: the results for the Z-AUC in assay [2], in assay [2] (setting [8]) and in assay [2] (measured here: PEO4 Z-AUC) were 0.0393 (inactive), -0.229 and -0.554, respectively.
For the compound `O=C(Cc1ccc(-c2ccc(OCCN3CCOCC3)cc2)cn1)NCc1ccccc1`, the Potency was 0.0264 µM (active) in assay [4]; 0.148 µM (active) in assay [1]; 0.0372 µM (active) in assay [5]; 0.0105 µM (active) in assay [6]; 0.0148 µM (active) in assay [7]; 0.148 µM (active) in assay [3] (TFE3-RCC UOK109 viability). For the same compound, the figures for the Z-AUC in assay [2], in assay [2] (setting [8]) and in assay [2] (measured here: PEO4 Z-AUC) were -0.749 (inactive), -0.848 and -1.63, respectively. The figures for the z-score in assay [3] (setting [9]), in assay [3] (setting [10]) and in assay [3] (setting [11]) were -1.65, -2.5 and -1.24, respectively.
For `Clc1cccc(-c2nnnn2Cc2cccnc2)c1Cl`, the Potency entry in assay [1] and in assay [7] was “inactive” in each case. Further, the z-score in assay [3] (setting [9]) was found to be 0.93; in assay [3] (setting [10]) it was 0.545; in assay [3] (setting [11]), 0.374.
In the case of `COc1ccc2c(c1)CC[C@@H](CN(C)CC(=O)O)[C@H]2c1ccccc1`, the Potency in assay [4] was 1.66 µM (active); in assay [1] it was 2.64 µM (active); in assay [6], 0.662 µM (active); in assay [7], 1.05 µM (active). Besides, the results for the Z-AUC in assay [2], in assay [2] (setting [8]) and in assay [2] (measured here: PEO4 Z-AUC) were 0.47 (inactive), 1.17 and 1.29, respectively.
As for `O=C(O)[C@H](Cc1c[nH]c2ccccc12)N1C(=O)c2ccccc2C1=O`, the Potency result in assay [1], in assay [5] and in assay [6] was “inactive” throughout. The Z-AUC in assay [2] is 1.05 (inactive); in assay [2] (setting [8]), 0.982; in assay [2] (measured here: PEO4 Z-AUC), 0.872. The results for the z-score in assay [3] (setting [9]), in assay [3] (setting [10]) and in assay [3] (setting [11]) were 0.59, 0.462 and 0.777, respectively.
For the compound `COC(=O)Nc1nc2ccc(C(=O)c3ccc(F)cc3)cc2[nH]1`, the Potency was 0.743 µM (active) in assay [4]; 1.87 µM (active) in assay [1]; 0.935 µM (active) in assay [5]; 0.296 µM (active) in assay [6]; 1.87 µM (active) in assay [3] (TFE3-RCC UOK109 viability). Besides, the Z-AUC in assay [2] is -0.379 (inactive); in assay [2] (setting [8]), -1.33; in assay [2] (measured here: PEO4 Z-AUC), -1.13. The z-score in assay [3] (setting [9]) was -1.13; in assay [3] (setting [10]), -1.2; in assay [3] (setting [11]), -0.98.
As for `Cn1c(=O)n(-c2ccc(C(C)(C)C#N)cc2)c2c3cc(-c4cnc5ccccc5c4)ccc3ncc21`, the Potency in assay [1] is 0.0105 µM (active); in assay [5], 0.0743 µM (active); in assay [7], 0.0209 µM (active); in assay [2], 0.002 µM (active). In addition, the Z-AUC in assay [2] (setting [8]) was -1.42; in assay [2] (measured here: PEO4 Z-AUC), -1.44.
Turning to `Cc1coc2c1C(=O)C(=O)c1c-2ccc2c1CCCC2(C)C`, the Potency in assay [1] was 2.09 µM (active); in assay [5] it was 16.6 µM (active). Moreover, the Z-AUC is 1.2 (inactive) in assay [2], 0.989 in assay [2] (setting [8]) and 0.949 in assay [2] (measured here: PEO4 Z-AUC).
As for `COc1cccc(-c2ccc(NC(=O)C3=C(C(=O)O)CCC3)c(F)c2)c1`, the Potency in assay [4] was 3.32 µM (active); in assay [1] it was 13.2 µM (active); in assay [6], 14.8 µM (active); in assay [7], 18.7 µM (active). Further, the Z-AUC is 0.233 (inactive) in assay [2], 0.433 in assay [2] (setting [8]) and 0.985 in assay [2] (measured here: PEO4 Z-AUC).
`CC[C@@H]1C(=O)N(C)c2cnc(Nc3ccc(C(=O)NC4CCN(C)CC4)cc3OC)nc2N1C1CCCC1`: the Potency in assay [4] was 7.43 µM (active); in assay [1], 7.43 µM (active); in assay [5], 0.059 µM (active); in assay [6] it was 0.0209 µM (active); in assay [7] it was 0.0118 µM (active); in assay [2] it was 0.0436 µM (active). In addition, in assay [3] (TFE3-RCC UOK109 viability), the Potency is 4.18 µM (active). Besides, the values for the Z-AUC in assay [2] (setting [8]) and in assay [2] (measured here: PEO4 Z-AUC) were -2.65 and -2.67, respectively. The z-score in assay [3] (setting [9]) is -0.898; in assay [3] (setting [10]), -2.05; in assay [3] (setting [11]), -1.29.

For the origin of these results see PubChem BioAssay (NCATS).
